Bioassay records as filed in PubChem.
3T3 cytotox = NIH 3T3 cell cytotoxicity. NIH 3T3 viability, CellTiter-Glo ATP luminescence, 48-72 h. Potency, µM (top dose mostly 96.7 µM), inactives show at the top dose activity change, negative = cytotoxicity, actives largely listed as inhibitors. AID 1345082. 94,000 tested, 4.3% active; note: nearly all actives have a fitted effect of over 55% in size
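Luminescent ATP readout (CellTiter-Glo, 10 min RT) after 48 or 72 hr compound exposure of NIH 3T3 cells seeded at 400 cells/well in 1536-well format; quantitative HTS.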
NPR1 antag = blocks ANP-stimulated signaling of human Npr1 receptor | AID 1347048 | HEK293 hNpr1 GloSensor cGMP, ANP-stimulated luminescence | Potency, µM (doses to about 46.3 µM), for the others: at the highest dose activity change, negative = inhibition, usual class: inhibitors | 76,000 tested, 1.6% active | P16066; calls by dose curve; note: nearly all actives have a fitted effect of over 60% in size
Target sequence (P16066 whole entry, looked up): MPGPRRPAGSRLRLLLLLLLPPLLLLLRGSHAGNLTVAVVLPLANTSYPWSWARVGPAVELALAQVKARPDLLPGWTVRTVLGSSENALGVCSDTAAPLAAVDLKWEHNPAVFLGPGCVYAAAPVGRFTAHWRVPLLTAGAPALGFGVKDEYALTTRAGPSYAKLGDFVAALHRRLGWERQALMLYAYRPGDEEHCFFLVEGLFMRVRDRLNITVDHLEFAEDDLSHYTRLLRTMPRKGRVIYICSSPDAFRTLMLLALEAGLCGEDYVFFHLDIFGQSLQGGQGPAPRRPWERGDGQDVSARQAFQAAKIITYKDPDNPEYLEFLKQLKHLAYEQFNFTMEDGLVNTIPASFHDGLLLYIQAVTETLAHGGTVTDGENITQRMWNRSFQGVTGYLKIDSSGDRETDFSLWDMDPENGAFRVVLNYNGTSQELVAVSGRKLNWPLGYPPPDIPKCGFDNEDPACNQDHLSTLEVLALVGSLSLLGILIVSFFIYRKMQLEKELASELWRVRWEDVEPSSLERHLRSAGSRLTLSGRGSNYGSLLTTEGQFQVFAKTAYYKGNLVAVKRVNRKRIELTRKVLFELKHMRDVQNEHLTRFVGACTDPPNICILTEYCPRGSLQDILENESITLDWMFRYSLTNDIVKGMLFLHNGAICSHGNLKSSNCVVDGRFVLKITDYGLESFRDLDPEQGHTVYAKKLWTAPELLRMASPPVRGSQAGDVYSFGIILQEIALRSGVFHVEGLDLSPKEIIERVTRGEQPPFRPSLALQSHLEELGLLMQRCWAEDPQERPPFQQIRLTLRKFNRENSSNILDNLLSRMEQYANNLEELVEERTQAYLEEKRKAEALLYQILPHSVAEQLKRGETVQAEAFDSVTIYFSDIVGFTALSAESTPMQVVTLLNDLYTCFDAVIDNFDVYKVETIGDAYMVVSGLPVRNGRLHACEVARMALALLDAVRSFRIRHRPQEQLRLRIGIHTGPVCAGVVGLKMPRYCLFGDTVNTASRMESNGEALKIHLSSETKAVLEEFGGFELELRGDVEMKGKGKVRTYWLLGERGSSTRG
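HEK293 cells stably expressing human Npr1 and cGMP GloSensor pGS-40F, loaded 2 h with 2% GloSensor reagent, given compound 30 min at room temperature. Luminescence read before and 20 min after 0.1 nM hNppA.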
FLuc inh = inhibitors of firefly (Photinus pyralis) luciferase; P08659; purified P. pyralis luciferase, luminescence, biochemical; Potency, µM (doses to about 115 µM), hits mostly inhibitors; 76,000 tested, 2.5% active; AID 1347043; note: nearly all actives have a fitted effect of over 65% in size
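Purified P. pyralis luciferase (10nM final) in 50mM Tris acetate pH 7.5, 10mM Mg acetate, 0.01% Tween-20, 0.05% BSA with 10uM D-luciferin and 10uM ATP. Compounds titrated qHTS. Luminescence imaged on CCD.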
HEK293 tox = kills HEK 293 cells; Potency, µM (series often up to 115 µM), without a hit: at the top dose activity change, negative = cytotoxicity, most hits filed as inhibitors; HEK 293 viability, ATP luminescence (CellTiter-Glo), 48-72 h; AID 1345083; 94,000 tested, 6.6% active; note: nearly all actives have a fitted effect of over 60% in size
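Cells seeded first (HEK 293, 250 cells/well), then compound added by pintool. Incubation ran 48 or 72 hr at 37 degree Celsius. CellTiter-Glo was added and luminescence imaged after 10 min at room temperature.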
Starred values were filed as active, the others as inactive; i = inactive; ? = inconclusive; . = not tested or not shown; [ ] = dose if it differs, or a comment. A selection: hits, their analogues and other compounds. The true share with any hit is near 11%. Unless noted, calls come from the whole dose curve; as a rule, active = well fitted curve in the direction sought with a large enough effect; inconclusive = small, poorly fitted or top-dose-only effect, or another doubt; inactive = no such curve, though single readings can be large; an effect the other way counts as inactive or inconclusive. % is set by controls: 0 for no effect and ±100 for the full control effect; potency is the fitted concentration of half-maximal effect.

SMILES	3T3 cytotox	NPR1 antag	FLuc inh	HEK293 tox
COc1ccc(NC(=O)NC[C@H]2C[C@@H]3CCN2C[C@@H]3c2cc(C3CCCC3)nn2C)cc1	?	-7.5%	i	?
COC1CCN(CC2CCCCCN2C(=O)Cc2cccc(F)c2)CC1 (centres undefined)	-18.7%	.	.	-31.4%
Cc1nc(C)c(C(=O)N2[C@H]3CC[C@@H]2c2cnc(-c4ccc(F)cc4)nc2C3)s1	-20.8%	15.8µM*	?	?
Cc1ccsc1C(=O)N1[C@H]2CC[C@@H]1c1cnc(-c3ccccc3)nc1C2	?	.	.	10µM*
O=C(Cc1ccccc1)N1CCCN(CCn2nc3n(c2=O)CCCC3)CC1	-8.7%	.	.	-6.6%
CN1CCN(C[C@H]2CN3CC[C@H]2C[C@@H]3CNC(=O)Nc2ccccc2)CC1	?	4.4%[70.6 µM]	i	3.9%[172 µM]
COc1ccccc1N1CCN(C[C@H]2CN3CC[C@H]2C[C@@H]3CNC(=O)Nc2cccc(C#N)c2)CC1	-28.4%	1.7%	i	-19.1%
O=C(Nc1ccccc1)OC[C@H]1C[C@@H]2CCN1C[C@@H]2c1cc(C2CCCC2)nc(-c2ccncc2)n1	7.94µM*	?	?	3.98µM*
O=S(=O)(NC[C@H]1C[C@@H]2CCN1C[C@@H]2CN1CCC(Cc2ccccc2)CC1)c1ccc(Cl)cc1	14.1µM*	-3.5%	i	7.08µM*
Cc1ncc2c(n1)C[C@@H]1CC[C@H]2N1S(=O)(=O)c1ccccc1C	-14.4%	2.9%	i	-23.4%
C=CCN(C)C(=O)[C@H]1CN2CCC1C[C@@H]2Cn1cc(CSc2ccccc2)nn1 (some centres undefined)	-28.6%[174 µM]	0.8%[70.6 µM]	i	-21.9%[172 µM]
COc1ccc(NC(=O)OC[C@H]2C[C@@H]3CCN2C[C@@H]3c2cc(C3CCCC3)nc(-c3ccncc3)n2)cc1	?	?	i	14.1µM*
CCC(=O)N1[C@H]2CC[C@@H]1c1cnc(-c3ccc(F)cc3)nc1C2	-23.8%	?	i	-21.5%
C#C[C@H]1CN2CC[C@H]1C[C@@H]2CNC(=O)c1ccc(N(C)C)cc1	2.5%[174 µM]	1.6%[70.6 µM]	i	-0.3%[172 µM]
CCNC(=O)N1[C@H]2CC[C@@H]1c1cnc(-c3ccc(F)cc3)nc1C2	-20.3%	-23.6%	i	?
CCN1CCCC12Cc1ccccc1CN(C(=O)Cc1ccccc1)C2 (centres undefined)	-4.2%	.	.	-27.3%
CC(C)c1ccc(NC(=O)OC[C@H]2C[C@@H]3CCN2C[C@@H]3c2cc(C3CCCCC3)nn2C)cc1	22.4µM*	-19.4%	i	14.1µM*
O=S1(=O)NC2(CCN(Cc3ccc(Cl)s3)C2)COc2ccncc21 (centres undefined)	-6.1%	.	.	?
O=C(COc1ccc(F)cc1)N1[C@H]2CC[C@@H]1c1cnc(-c3ccccc3)nc1C2	-33.0%	.	.	?
Cn1nc(C2CCCCC2)cc1[C@H]1CN2CC[C@H]1C[C@@H]2CN	?	1.4%[70.6 µM]	i	100µM*
CSc1cccc(NC(=O)NC[C@H]2C[C@@H]3CCN2C[C@@H]3CN2CCC(Cc3ccccc3)CC2)c1	25.1µM*	2.7%	i	?
CC(C)NC(=O)NC[C@H]1C[C@@H]2CCN1C[C@@H]2CN1CCC(Cc2ccccc2)CC1	?	0.9%[70.6 µM]	i	50.1µM*
Cc1ccccc1S(=O)(=O)N1[C@H]2CC[C@@H]1c1cnc(-c3ccc(F)cc3)nc1C2	?	?	i	28.2µM*
COc1cccc(CN2CC[C@@H]3CN(S(C)(=O)=O)[C@@H]3C2)n1	-0.6%	0.6%	i	2.4%
Cn1nc(-c2ccc3ccccc3c2)cc1[C@H]1CN2CC[C@H]1C[C@@H]2CNS(=O)(=O)c1cccs1	20µM*	-3.8%	?	?
SMILES	3T3 cytotox	NPR1 antag	FLuc inh	HEK293 tox
CC(C)c1ccc(NC(=O)OC[C@H]2C[C@@H]3CCN2C[C@@H]3c2cc(C3CCCC3)nc(-c3ccncc3)n2)cc1	4.47µM*	-24.1%	?	3.55µM*
CC[C@H]1CN2CC[C@H]1C[C@@H]2CNS(=O)(=O)c1ccc(C)cc1	-11.1%[174 µM]	2.1%[70.6 µM]	i	-7.7%[172 µM]
Cc1ncccc1C(=O)N1[C@H]2CC[C@@H]1c1cnc(-c3ccc(F)cc3)nc1C2	?	-29.3%	i	?
COc1ccc(NC(=O)NC[C@H]2C[C@@H]3CCN2C[C@@H]3c2cc(-c3ccccc3Br)nc(C)n2)cc1	?	-5.5%	i	79.4µM*
Cn1nc(C2CCCCC2)cc1[C@H]1CN2CC[C@H]1C[C@@H]2CO	?	0.5%[70.6 µM]	i	?
Cc1nc(-c2ccccc2Br)cc([C@H]2CN3CC[C@H]2C[C@@H]3CNC(=O)NC2CCCCC2)n1	?	0.6%	i	?
O=C(c1ccc2c(c1)OCO2)N1[C@H]2CC[C@@H]1c1cnc(-c3ccc(F)cc3)nc1C2	?	-11.4%	i	44.7µM*
CCN(CC)C[C@H]1CN2CC[C@H]1C[C@@H]2CNS(=O)(=O)c1ccc(Cl)cc1	70.8µM*	1.8%[70.6 µM]	i	?
CC(C)(C)c1ccc(NC(=O)OC[C@H]2C[C@@H]3CCN2C[C@@H]3c2cc(C3CCCC3)nc(-c3ccncc3)n2)cc1	20µM*	4.5%	?	20µM*
O=C(NC[C@H]1C[C@@H]2CCN1C[C@@H]2CN1CCC(Cc2ccccc2)CC1)Nc1ccccc1	?	-1.5%	i	31.6µM*
Cc1noc(C)c1Cc1ccc(C(=O)N2[C@H]3CC[C@@H]2c2cnc(-c4ccccc4)nc2C3)o1	?	?	i	39.8µM*
O=C(c1cccs1)N1[C@H]2CC[C@@H]1c1cnc(-c3ccc(F)cc3)nc1C2	?	11.2µM*	?	?
Cc1noc(C)c1CC(=O)N1[C@H]2CC[C@@H]1c1cnc(-c3ccc(F)cc3)nc1C2	?	-15.9%	i	?
CCCNC(=O)OC[C@H]1C[C@@H]2CCN1C[C@@H]2c1cc(C(CC)CC)nc(-c2ccncc2)n1	39.8µM*	?	i	?
Cc1nc(-c2ccccc2Br)cc([C@H]2CN3CC[C@H]2C[C@@H]3CNC(=O)NC(C)C)n1	?	-0.9%	i	79.4µM*
Cc1nc(-c2ccc(N(C)C)cc2)cc([C@H]2CN3CC[C@H]2C[C@@H]3COC(=O)Nc2ccc(C(C)C)cc2)n1	3.55µM*	?	?	3.55µM*
O=C1N(c2ccccn2)C[C@H]2CN(Cc3ccccc3)CCN12	-12.4%[138 µM]	-20.5%[70.6 µM]	20µM*	-7.3%[172 µM]
O=C(NC1CCCCC1)[C@H]1CN2CCC1C[C@@H]2Cn1cc(COc2ccccc2)nn1 (some centres undefined)	-20.3%[174 µM]	0.0%[70.6 µM]	i	-3.8%[172 µM]
CCC(CC)c1cc([C@H]2CN3CC[C@H]2C[C@@H]3CNC(C)=O)nc(-c2ccncc2)n1	44.7µM*	?	i	100µM*
Cn1nc(-c2ccc3ccccc3c2)cc1[C@H]1CN2CC[C@H]1C[C@@H]2COC(=O)Nc1ccccc1	17.8µM*	-7.9%	?	20µM*
